Data as given in PubChem BioAssay (NCI).
This is part of a sample that, as a whole, favours compounds with a hit. Of some 83,000 tested, about 20% had one in any assay.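 Testing used 96-well plates and a 48-hour single-concentration exposure. Example: -40 means 40% of the starting cells died.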 Unmarked numbers belong to inactive results. Activity calls are given as the source filed them. The calls were made as follows: active = growth percent below 10; inactive = the rest.

Legend:
Assay in all cases: NCI-60 one-dose screen, 48 h (100 = growth as untreated, 0 = no growth, -100 = all killed)
Details in all cases: 10 µM unless noted
[1] = test system: SK-MEL-2 melanoma
[2] = test system: EKVX NSCLC
[3] = test system: SN12C renal
[4] = test system: UO-31 renal
[5] = test system: TK-10 renal
[6] = test system: ACHN renal
[7] = test system: A498 renal
[8] = test system: CCRF-CEM leukemia
[9] = test system: MOLT-4 leukemia
[10] = test system: SR leukemia
[11] = test system: RPMI-8226 leukemia
[12] = test system: OVCAR-8 ovarian
[13] = test system: OVCAR-5 ovarian
[14] = test system: OVCAR-4 ovarian
[15] = test system: SK-OV-3 ovarian
[16] = test system: IGROV1 ovarian
[17] = test system: OVCAR-3 ovarian
[18] = test system: HS 578T breast
[19] = test system: NCI/ADR-RES ovarian
[20] = test system: T-47D breast

Compound	growth [1] [%]	growth [2] [%]	growth [3]	growth [4] [%]	growth [5] [%]	growth [6]	growth [7] [%]	growth [8]	growth [9]	growth [10]	growth [11]	growth [12]	growth [13] [%]	growth [14]	growth [15] [%]	growth [16] [%]	growth [17]	growth [18]	growth [19] [%]	growth [20] [%]
O=C(CSC(=S)N1CCCCC1)Nc1ccccc1	92.1	106	106%	86.5	85.8	98.8%	99.5	89.9%	86.5%	87.1%	84.6%	99.4%	106	109%	106	103	107%	106%	102	81.7
Nc1c(C(=O)Nc2ccccn2)sc2nc3c(cc12)CCCC3	35.1	55.2	50.1%	61.6	97.5	69.8%	48.3	36.9%	29.8%	9.84% (active)	55.9%	65%	77.6	74.9%	42.4	55.2	23.9%	39.7%	28.2	43
CCn1cc(C(=O)O)c(=O)c2cc(F)c(N3CCN(CC(=O)Nc4ccc(/C(C)=N/OC)cc4)CC3)cc21	109	95.5	101%	79.9	101	103%	92.9	105%	96.4%	82.6%	105%	92.3%	101	103%	85.1	94.6	97.6%	94.7%	97.8	70.3
COc1ccc2nc(-c3ccc(OC)c(OC)c3)cc(-c3nnc(SCC(=O)Nc4ccc(C(C)=O)cc4)o3)c2c1	100	108	98.8%	91.7	109	101%	93.6	94.8%	95.5%	88.8%	90.8%	102%	109	106%	109	113	111%	97.3%	108	94.6
C#Cc1ccccc1NC(=O)c1sc2nc3c(cc2c1N)CCCCCC3	85.4	69.5	58.5%	50.1	63.2	31.1%	68.5	60.7%	67.1%	12.3%	56.4%	75.7%	93.1	-19% (active)	36.9	74.5	30.9%	8.22% (active)	67.4	49.7
COc1ccc(/C=C/C(=O)/C=C(/C=C/c2ccc(OC)c(OC)c2)OB(F)F)cc1OC	76.8	38	-5.34% (active)	40	36.9	-15.8% (active)	95.7	-12% (active)	1.45% (active)	0.197% (active)	-20.9% (active)	5.06% (active)	65.2	44.8%	81.9	49.6	-8.63% (active)	50.2%	30.1	35.5
CCOC(=O)NC(Cc1ccccc1)c1ccccc1 (stereo not given)	99.2	105	106%	93.2	96	109%	94	98.1%	85.8%	81.7%	98.2%	104%	106	106%	108	103	119%	102%	98.2	99.6
